PubChem BioAssay (NCATS)
The source made the active and inactive calls. The call rests on the fitted dose curve; in most records, active means well fitted curve in the direction sought with a large enough effect; inconclusive means small, poorly fitted or top-dose-only effect, or another doubt; inactive means no such curve, though single readings can be large or run the other way.

Biological target: Methanococcus maripaludis chaperonin (MmCpn) (UniProt Q6LX38)
Experiment: High-Throughput Screening for Modulators of Cytosolic Chaperonin Activity: MmCpn Primary Screen (AID 488978)
Details: Purified MmCpn ATPase activity, ADP HTRF detection, 10 min; series mostly up to 76.9 µM
Source text: Chaperonins are key components of the cellular chaperone machinery. These large complexes consist of two stacked 7-9 membered rings, each containing a central cavity. Substrates are folded within the cavity in an ATP-dependent manner. TRiC is a complex of eight different, essential proteins. As each of the genes encoding the eight subunits is essential for cell viability and no protocol has been developed to overexpress this enzyme to high levels, several groups have turned to the archaeal homolog of TRiC from Methanococcus maripaludis (MmCpn) as a model system for the study of the type II chaperonin family.
MmCpn was kindly provided by the laboratory of Judith Frydman.
1. Dispense 1.5 ul enzyme of either TriC at 100 nM or MmCpn at 50 nM final concentration.
2. Transfer 23 nl of compound to plate, incubate 5 min at RT.
3. 1.5 ul ATP at 30 uM at final concentration dispensed into plate.
4. Incubate for 10 minutes at 37C (MmCPN), 30C (TriC).
5. 3 ul of the Cisbio ADP Transcreener HTRF detection reagent prepared according to protocol dispensed into plate.
6. Incubate for 5 minutes.
7. Read using EnVision plate reader at Excitation = 320nm and Emission = 590nm, 665nm

Methanococcus maripaludis chaperonin (MmCpn), sequence (Q6LX38 1-543): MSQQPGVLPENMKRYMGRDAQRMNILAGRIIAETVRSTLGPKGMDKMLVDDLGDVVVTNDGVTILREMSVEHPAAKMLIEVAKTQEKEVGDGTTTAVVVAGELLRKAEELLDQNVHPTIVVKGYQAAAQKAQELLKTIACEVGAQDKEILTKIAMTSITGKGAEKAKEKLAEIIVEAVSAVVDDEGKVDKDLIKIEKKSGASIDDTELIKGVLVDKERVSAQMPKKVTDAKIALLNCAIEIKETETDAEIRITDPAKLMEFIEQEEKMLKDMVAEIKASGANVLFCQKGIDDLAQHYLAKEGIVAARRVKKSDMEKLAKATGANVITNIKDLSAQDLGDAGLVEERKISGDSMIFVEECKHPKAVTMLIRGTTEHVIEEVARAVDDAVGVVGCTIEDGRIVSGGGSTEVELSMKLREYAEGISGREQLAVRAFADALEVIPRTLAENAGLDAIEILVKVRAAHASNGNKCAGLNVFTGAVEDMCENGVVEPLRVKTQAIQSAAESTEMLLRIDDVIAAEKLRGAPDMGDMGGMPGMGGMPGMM

| Structure (SMILES) | outcome |
| --- | --- |
| CCCN1CCC[C@@H]2Cc3[nH]ncc3C[C@H]21 | inactive |
| CC[C@@H](CO)NC(=O)[C@@H]1C=C2c3cccc4c3c(cn4C)C[C@H]2N(C)C1 | inactive |
| c1ccc(C2CC2)c(OCC2=NCCN2)c1 | inactive |
| CC(O)(CS(=O)(=O)c1ccc(F)cc1)C(=O)Nc1ccc(C#N)c(C(F)(F)F)c1 (centres undefined) | inactive |
| CC(=O)[C@H]1CC[C@H]2[C@@H]3CC[C@H]4C[C@H](O)CC[C@]4(C)[C@H]3C(=O)C[C@]12C | inactive |
| Nc1ccncc1 | inactive |
| O=c1[nH]c2ccccc2n1C1CCN(CCCC(c2ccc(F)cc2)c2ccc(F)cc2)CC1 | inactive |
| O=C1NCN(c2ccccc2)C12CCN(CC1COc3ccccc3O1)CC2 (centres undefined) | inactive |
| CC(C)=CCOc1c2occc2cc2ccc(=O)oc12 | inactive |
| NCC1(CC(=O)O)CCCCC1 | inactive |
| CCCN1CCC[C@@H]2Cc3nc(N)ncc3C[C@H]21 | inactive |
| Cc1ncc(CNC(=O)N(CCCl)N=O)c(N)n1 | inactive |
| CC(CCc1ccccc1)NC(C)C(O)c1ccc(O)cc1 (centres undefined) | inactive |
| CCCC(C)(COC(N)=O)COC(=O)NC(C)C (centres undefined) | inactive |
| CCC1(C2=NCCN2)Cc2ccccc2O1 (centres undefined) | inactive |
| NCC(CC(=O)O)c1ccc(Cl)cc1 (centres undefined) | inactive |
| C=C(C)[C@H]1Cc2c(ccc3c2O[C@@H]2COc4cc(OC)c(OC)cc4[C@@H]2C3=O)O1 | inactive |

| Structure (SMILES) | outcome |
| --- | --- |
| N#CC(C#N)=Cc1ccc(O)c(O)c1 | inactive |
| CC(=O)[C@H]1CC[C@H]2[C@@H]3CC[C@H]4C[C@](C)(O)CC[C@]4(C)[C@H]3CC[C@]12C | inactive |
| CN1C[C@H](CNC(=O)OCc2ccccc2)C[C@@H]2c3cccc4c3c(cn4C)C[C@H]21 | inactive |
| Fc1ccc(C(OCCN2CCN(CCCc3ccccc3)CC2)c2ccc(F)cc2)cc1 | inactive |
| COc1ccccc1N1CCNCC1 | inactive |
| COC[C@H]1OC(=O)c2coc3c2[C@@]1(C)C1=C(C3=O)C2CCC(=O)[C@@]2(C)C[C@H]1OC(C)=O (some centres undefined) | inactive |
| NN=C(N)N | inactive |
| O=c1[nH]c2ccccc2n1CCCN1CCC(n2c(=O)[nH]c3cc(Cl)ccc32)CC1 | inactive |
| Cc1ccc(S(=O)(=O)N[C@@H](CCCCN)C(=O)CCl)cc1 | inactive |
| Cc1cccc(C)c1NC1=NCCCS1 | inactive |
| COc1ccc(C(CN(C)C)C2(O)CCCCC2)cc1 (centres undefined) | inactive |
| NCC(O)c1ccc(O)cc1 (centres undefined) | inactive |
| c1ccc2c(c1)OCC(C1=NCCN1)O2 (centres undefined) | inactive |
| CC[C@@H](CO)NC(=O)[C@@H]1C=C2c3cccc4[nH]cc(c34)C[C@H]2N(C)C1 | inactive |
| CNCC(O)c1ccc(O)cc1 (centres undefined) | inactive |
| Cc1cccc(C)c1NC(=O)CN1CCCC1=O | inactive |
| C[C@@H]1O[C@@H](O[C@H]2C[C@@H](O)[C@]3(CO)[C@H]4[C@H](O)C[C@]5(C)[C@@H](C6=CC(=O)OC6)CC[C@]5(O)[C@@H]4CC[C@]3(O)C2)[C@H](O)[C@H](O)[C@H]1O | inactive |
